We go through 1 compound from ChEMBL document CHEMBL1961873, “Compounds: GSK PKIS; Assays: Nanosyn kinase panel” (2012).

Broadly, the inhibition is the relative decrease from the control value, in per cent.

For assay [1], the target named is Sphingosine kinase 1 (Homo sapiens) (UniProt Q9NYA1). The settings on record: at 1 µM.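 Further: mean SPHK1 inhibition value reported from the GSK PKIS kinase panel screen.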
The target in assay [2] is T1, Sphingosine kinase 2 (Homo sapiens) (UniProt Q9NRA0).
T1 sequence (whole entry): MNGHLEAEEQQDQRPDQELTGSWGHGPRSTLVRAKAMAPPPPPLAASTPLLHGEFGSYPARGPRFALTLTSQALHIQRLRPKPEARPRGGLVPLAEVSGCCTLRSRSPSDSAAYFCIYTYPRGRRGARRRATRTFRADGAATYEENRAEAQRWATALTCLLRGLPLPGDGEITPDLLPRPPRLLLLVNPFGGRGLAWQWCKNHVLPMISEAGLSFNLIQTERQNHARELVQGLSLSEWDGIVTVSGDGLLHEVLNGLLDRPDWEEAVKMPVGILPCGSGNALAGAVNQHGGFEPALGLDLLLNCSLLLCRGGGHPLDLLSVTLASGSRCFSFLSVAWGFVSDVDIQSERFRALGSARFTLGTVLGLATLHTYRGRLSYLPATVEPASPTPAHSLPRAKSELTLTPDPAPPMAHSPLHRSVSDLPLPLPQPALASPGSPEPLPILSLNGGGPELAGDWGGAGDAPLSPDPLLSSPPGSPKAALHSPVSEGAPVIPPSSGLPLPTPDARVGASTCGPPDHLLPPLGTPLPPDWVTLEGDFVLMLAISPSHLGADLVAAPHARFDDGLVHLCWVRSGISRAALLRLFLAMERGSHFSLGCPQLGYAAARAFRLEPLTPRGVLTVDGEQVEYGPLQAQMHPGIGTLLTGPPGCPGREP
Particulars: at 0.1 µM.

For assay [3], the target named is T1, Sphingosine kinase 2 (Homo sapiens). The settings on record: at 1 µM.
The target of assay [4] is Casein kinase II subunit alpha (Homo sapiens) (UniProt P68400). Particulars: at 0.1 µM.
Chain of Casein kinase II subunit alpha (Homo sapiens) (P68400 whole entry, looked up): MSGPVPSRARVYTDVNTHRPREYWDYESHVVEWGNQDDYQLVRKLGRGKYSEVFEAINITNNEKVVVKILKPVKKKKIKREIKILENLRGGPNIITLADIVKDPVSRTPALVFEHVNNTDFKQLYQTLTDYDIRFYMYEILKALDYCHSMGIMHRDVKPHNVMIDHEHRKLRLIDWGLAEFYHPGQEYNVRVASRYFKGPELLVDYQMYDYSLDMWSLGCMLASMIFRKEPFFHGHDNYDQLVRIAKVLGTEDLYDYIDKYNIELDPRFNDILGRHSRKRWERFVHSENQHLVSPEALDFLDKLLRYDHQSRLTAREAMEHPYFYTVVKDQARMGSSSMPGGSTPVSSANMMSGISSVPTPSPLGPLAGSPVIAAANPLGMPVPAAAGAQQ
Assay [5] shares this target. The settings on record: at 1 µM.
Assay [6] has as its target T2, Inhibitor of nuclear factor kappa-B kinase subunit alpha (Homo sapiens) (UniProt O15111).
T2 sequence (whole entry): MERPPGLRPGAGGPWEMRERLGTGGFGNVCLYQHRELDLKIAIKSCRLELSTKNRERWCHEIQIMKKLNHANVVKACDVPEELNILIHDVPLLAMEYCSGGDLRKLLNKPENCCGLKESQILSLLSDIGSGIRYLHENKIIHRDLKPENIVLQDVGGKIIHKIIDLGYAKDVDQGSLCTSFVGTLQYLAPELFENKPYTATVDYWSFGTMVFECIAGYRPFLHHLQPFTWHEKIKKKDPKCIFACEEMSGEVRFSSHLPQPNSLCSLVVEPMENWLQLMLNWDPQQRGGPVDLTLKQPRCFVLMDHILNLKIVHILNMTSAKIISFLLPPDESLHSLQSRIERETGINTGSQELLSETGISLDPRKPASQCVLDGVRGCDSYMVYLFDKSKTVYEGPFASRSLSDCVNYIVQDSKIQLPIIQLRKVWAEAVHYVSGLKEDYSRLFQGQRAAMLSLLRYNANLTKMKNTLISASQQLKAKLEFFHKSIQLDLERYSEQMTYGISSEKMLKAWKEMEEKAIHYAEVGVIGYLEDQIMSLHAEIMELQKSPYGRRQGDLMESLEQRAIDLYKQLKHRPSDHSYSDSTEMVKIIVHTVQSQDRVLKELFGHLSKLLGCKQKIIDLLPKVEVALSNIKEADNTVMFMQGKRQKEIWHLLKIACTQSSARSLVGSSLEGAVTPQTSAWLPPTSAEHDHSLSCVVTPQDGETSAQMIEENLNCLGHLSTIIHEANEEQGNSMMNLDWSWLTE
Particulars: at 0.1 µM.

In assay [7] the target is T2, Inhibitor of nuclear factor kappa-B kinase subunit alpha (Homo sapiens). The settings on record: at 1 µM.
Assay [8] addresses T3, Inhibitor of nuclear factor kappa-B kinase subunit beta (Homo sapiens) (UniProt O14920).
T3 sequence (whole entry): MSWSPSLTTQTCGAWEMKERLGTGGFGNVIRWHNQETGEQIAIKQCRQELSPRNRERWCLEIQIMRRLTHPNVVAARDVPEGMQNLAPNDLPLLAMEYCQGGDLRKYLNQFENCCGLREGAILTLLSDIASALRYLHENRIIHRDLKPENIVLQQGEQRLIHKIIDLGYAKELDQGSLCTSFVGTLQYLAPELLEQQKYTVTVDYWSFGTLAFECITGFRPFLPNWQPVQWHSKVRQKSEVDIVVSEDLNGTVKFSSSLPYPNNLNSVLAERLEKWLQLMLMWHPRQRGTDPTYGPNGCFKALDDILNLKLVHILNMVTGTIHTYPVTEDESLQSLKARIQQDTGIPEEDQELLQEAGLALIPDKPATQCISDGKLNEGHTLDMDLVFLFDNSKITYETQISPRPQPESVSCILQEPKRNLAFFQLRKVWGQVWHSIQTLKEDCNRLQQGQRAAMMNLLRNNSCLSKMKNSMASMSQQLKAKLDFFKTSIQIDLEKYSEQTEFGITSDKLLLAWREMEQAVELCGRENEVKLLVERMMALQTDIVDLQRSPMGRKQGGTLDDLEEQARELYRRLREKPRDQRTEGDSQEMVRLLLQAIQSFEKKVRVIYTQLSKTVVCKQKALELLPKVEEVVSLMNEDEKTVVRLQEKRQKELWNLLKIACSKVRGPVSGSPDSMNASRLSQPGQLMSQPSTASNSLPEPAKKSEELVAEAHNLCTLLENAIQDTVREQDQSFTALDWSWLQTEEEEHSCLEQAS
The settings on record: at 0.1 µM.

In assay [9] the target is T3, Inhibitor of nuclear factor kappa-B kinase subunit beta (Homo sapiens). Particulars: at 1 µM.
Assay [10] has as its target T4, Inhibitor of nuclear factor kappa-B kinase subunit epsilon (Homo sapiens) (UniProt Q14164).
T4 sequence (whole entry): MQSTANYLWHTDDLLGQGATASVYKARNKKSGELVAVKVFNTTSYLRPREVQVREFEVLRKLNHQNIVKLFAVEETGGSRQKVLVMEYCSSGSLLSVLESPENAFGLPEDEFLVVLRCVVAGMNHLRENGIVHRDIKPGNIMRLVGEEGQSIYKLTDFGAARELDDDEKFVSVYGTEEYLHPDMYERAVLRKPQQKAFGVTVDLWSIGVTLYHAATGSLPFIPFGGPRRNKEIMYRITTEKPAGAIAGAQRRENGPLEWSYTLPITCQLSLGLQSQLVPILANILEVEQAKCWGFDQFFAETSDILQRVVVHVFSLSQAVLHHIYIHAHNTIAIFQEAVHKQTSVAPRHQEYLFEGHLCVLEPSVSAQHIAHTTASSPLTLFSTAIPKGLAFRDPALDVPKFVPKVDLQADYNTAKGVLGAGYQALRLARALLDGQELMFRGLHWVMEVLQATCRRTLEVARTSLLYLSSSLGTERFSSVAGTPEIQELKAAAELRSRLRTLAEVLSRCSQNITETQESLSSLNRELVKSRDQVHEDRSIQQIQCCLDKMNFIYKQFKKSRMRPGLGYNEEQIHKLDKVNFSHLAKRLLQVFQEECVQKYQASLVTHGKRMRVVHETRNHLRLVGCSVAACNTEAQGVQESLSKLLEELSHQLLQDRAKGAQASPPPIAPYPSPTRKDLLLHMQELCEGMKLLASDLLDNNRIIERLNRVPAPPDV
Particulars: at 0.1 µM.

Assay [11] has as its target T4, Inhibitor of nuclear factor kappa-B kinase subunit epsilon (Homo sapiens). The settings on record: at 1 µM.
The target in assay [12] is T5, Serine/threonine-protein kinase Nek1 (Homo sapiens) (UniProt Q96PY6).
T5 sequence (whole entry): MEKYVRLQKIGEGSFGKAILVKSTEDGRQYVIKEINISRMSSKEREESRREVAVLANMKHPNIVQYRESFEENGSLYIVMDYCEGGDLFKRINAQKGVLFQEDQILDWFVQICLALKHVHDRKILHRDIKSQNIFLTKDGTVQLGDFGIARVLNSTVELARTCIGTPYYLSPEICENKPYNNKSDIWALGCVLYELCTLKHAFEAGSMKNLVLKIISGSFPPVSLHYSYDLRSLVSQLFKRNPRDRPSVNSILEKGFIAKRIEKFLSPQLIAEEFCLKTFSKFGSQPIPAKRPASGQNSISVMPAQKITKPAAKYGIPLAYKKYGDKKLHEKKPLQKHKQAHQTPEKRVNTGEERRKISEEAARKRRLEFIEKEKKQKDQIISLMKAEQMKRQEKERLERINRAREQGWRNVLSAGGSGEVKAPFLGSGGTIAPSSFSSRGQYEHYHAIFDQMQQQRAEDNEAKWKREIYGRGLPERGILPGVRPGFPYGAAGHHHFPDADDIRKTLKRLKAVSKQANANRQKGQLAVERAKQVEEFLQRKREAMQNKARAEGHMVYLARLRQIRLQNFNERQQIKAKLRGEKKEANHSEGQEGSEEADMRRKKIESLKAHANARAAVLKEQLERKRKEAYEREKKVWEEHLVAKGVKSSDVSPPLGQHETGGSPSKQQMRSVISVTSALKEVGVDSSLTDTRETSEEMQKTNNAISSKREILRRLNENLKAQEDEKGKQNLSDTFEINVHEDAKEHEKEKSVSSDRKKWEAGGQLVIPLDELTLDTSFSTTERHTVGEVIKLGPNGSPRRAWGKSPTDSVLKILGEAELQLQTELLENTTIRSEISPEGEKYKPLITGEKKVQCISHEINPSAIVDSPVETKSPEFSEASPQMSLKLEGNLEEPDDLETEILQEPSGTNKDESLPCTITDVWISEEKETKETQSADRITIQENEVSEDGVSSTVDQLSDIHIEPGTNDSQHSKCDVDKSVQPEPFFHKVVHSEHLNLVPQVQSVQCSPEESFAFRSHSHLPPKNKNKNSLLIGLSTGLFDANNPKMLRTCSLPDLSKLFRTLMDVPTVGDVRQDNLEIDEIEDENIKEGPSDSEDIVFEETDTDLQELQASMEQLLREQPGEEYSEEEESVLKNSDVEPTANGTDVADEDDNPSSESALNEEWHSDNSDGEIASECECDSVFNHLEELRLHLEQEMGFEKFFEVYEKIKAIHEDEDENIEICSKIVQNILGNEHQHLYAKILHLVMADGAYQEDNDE
Particulars: at 0.1 µM.

For assay [13], the target named is T5, Serine/threonine-protein kinase Nek1 (Homo sapiens). Particulars: at 1 µM.
In assay [14] the target is T6, Serine/threonine-protein kinase Nek2 (Homo sapiens) (UniProt P51955).
T6 sequence (whole entry): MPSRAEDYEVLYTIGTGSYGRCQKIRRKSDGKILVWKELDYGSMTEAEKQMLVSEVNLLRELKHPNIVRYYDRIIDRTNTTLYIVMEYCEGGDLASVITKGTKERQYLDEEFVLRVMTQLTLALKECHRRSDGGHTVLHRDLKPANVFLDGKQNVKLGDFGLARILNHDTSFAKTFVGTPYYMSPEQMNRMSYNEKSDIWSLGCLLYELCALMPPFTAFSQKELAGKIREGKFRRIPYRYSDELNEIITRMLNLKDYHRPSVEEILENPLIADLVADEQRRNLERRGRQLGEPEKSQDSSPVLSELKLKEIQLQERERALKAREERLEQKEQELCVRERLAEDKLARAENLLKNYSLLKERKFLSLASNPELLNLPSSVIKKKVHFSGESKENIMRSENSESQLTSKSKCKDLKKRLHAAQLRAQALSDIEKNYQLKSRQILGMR
The settings on record: at 0.1 µM.

Assay [15] addresses T6, Serine/threonine-protein kinase Nek2 (Homo sapiens). Particulars: at 1 µM.
The target of assay [16] is Serine/threonine-protein kinase Nek6 (Homo sapiens) (UniProt Q9HC98). The settings on record: at 0.1 µM.
Chain of Serine/threonine-protein kinase Nek6 (Homo sapiens) (Q9HC98 whole entry): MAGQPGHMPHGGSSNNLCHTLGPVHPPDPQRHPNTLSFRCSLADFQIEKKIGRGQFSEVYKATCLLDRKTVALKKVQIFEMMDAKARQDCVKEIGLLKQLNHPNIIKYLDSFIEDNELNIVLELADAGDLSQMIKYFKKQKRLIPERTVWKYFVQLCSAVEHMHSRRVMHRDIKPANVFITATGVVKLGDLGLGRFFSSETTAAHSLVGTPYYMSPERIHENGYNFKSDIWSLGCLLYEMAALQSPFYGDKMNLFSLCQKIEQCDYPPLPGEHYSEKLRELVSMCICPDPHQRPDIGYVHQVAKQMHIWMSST
Assay [17] shares this target. The settings on record: at 1 µM.
Assay [18] deals with Serine/threonine-protein kinase Nek7 (Homo sapiens) (UniProt Q8TDX7). The settings on record: at 0.1 µM.
Chain of Serine/threonine-protein kinase Nek7 (Homo sapiens) (Q8TDX7 whole entry, looked up): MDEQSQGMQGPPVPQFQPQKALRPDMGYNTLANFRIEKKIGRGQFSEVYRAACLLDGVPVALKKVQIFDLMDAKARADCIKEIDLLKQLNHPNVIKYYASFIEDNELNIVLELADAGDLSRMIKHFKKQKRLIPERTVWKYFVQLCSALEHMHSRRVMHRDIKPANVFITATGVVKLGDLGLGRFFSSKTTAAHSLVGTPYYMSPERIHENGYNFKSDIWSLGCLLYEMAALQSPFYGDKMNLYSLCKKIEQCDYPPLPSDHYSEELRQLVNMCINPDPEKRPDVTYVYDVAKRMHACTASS
Assay [19] shares this target. Particulars: at 1 µM.
Assay [20] addresses T7, Serine/threonine-protein kinase Nek9 (Homo sapiens) (UniProt Q8TD19).
T7 sequence (whole entry): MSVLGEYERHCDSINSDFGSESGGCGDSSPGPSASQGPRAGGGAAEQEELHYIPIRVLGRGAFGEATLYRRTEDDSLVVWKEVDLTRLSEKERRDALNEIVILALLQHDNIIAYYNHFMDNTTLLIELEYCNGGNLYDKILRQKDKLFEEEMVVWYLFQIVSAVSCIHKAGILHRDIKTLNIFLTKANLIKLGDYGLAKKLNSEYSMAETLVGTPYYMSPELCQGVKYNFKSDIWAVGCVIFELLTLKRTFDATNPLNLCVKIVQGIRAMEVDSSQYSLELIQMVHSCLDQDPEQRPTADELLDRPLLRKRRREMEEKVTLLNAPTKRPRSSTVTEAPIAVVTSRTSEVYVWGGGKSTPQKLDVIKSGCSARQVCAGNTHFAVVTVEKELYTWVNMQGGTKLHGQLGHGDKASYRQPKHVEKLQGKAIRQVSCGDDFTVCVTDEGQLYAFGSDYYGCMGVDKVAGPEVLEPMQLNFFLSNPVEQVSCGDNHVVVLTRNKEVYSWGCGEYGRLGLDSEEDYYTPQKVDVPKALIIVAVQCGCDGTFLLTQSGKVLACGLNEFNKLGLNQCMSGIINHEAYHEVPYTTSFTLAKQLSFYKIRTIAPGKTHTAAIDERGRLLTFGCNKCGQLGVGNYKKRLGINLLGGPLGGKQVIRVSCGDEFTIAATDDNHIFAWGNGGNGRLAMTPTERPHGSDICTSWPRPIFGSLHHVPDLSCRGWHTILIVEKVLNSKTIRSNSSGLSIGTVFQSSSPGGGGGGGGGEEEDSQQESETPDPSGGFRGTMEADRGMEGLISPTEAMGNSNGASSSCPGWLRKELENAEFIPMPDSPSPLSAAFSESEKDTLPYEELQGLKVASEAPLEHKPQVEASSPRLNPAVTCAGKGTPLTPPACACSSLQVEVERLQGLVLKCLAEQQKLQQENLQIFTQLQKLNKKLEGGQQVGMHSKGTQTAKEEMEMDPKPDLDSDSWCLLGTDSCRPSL
Particulars: at 0.1 µM.

Chain of Sphingosine kinase 1 (Homo sapiens) (Q9NYA1 whole entry): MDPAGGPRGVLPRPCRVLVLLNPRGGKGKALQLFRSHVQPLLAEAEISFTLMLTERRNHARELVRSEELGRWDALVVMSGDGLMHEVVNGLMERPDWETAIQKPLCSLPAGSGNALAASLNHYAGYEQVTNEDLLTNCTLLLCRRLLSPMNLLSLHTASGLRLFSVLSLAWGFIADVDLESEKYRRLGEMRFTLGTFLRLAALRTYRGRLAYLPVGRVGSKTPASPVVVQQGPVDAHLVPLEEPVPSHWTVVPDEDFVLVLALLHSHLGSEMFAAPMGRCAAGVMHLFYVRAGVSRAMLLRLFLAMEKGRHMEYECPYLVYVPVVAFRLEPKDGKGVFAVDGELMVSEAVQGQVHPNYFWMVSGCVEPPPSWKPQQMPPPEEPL

Turning to `CCN1CCC(C(=O)Nc2n[nH]c3nnc(-c4cccc(F)c4F)cc23)CC1`, the inhibition in assay [1] is 4.91%; in assay [2], -2.69%; in assay [3], -1.5%; in [4], 5.2%; in assay [5] it was -0.24%; in assay [6], -3.04%. Further, the inhibition is 3.59% in assay [7]; -4.76% in assay [8]; -2.63% in [9]; -2.1% in assay [10]; -0.18% in [11]; -1.35% in assay [12]. Besides, the inhibition in [13] is -0.79%; in [14], -0.66%; in [15], -0.65%; in [16], 1.25%; in assay [17], -1.06%; in [18], -0.06%. For the same compound, the inhibition in assay [19] is -1.15%; in [20], 4.77%.
